Composite z-score data for 35 compounds are collected here from PubChem BioAssay.

In this test the test system is PRMT1 (protein arginine N-methyltransferase 1). Nature of the test: small molecules binding arginine methyltransferase PRMT1 – biochemical, small-molecule microarray, 635 nm fluorescence, primary screen (AID 1088). The following applies: higher = more signal.
For `C=C(/C(=C/C[C@H](OC(C)=O)c1ccccc1OCCO)c1cc(C(=O)OC)ccc1OC)C(C)C`, the composite z-score stood at 0.617.

Turning to `C[N+](C)(C)CCCC[C@@H]1NC(=O)[C@H]2C[C@@H](C(=O)NCCCCCCN)[C@@H](c3ccc(O)cc3)N2C1=O`, the composite z-score came to 1.26. As to `COc1ccccc1CN1C(=O)c2ccccc2[C@](Cc2ccccc2I)(C(=O)NCC(F)(F)F)[C@@H]1c1ccc(CO)cc1`, the composite z-score was determined as 1.55. As for `O=C(NCc1ccccc1)[C@@H]1c2ccccc2C(=O)N(Cc2ccccc2C(F)(F)F)[C@H]1c1ccc(CO)cc1`, the figure is 1.45; as for `COC(=O)[C@H](Cc1ccccc1)N1CC(/C=C/C2CC2)=C[C@H]1[C@H](O)Cc1ccccc1`, 1.54. In the case of `CCOC(=O)C1=CC[C@@H](c2ccc(OCc3ccccc3)c(OC)c2)N(S(=O)(=O)c2ccc(C)cc2)[C@H]1c1ccc(SC)cc1`, the composite z-score was 1.1. The value for `COc1cccc(/C=C/C=O)c1` was 0.247; that for `CC(=O)NCCCC[C@@H]1NC(=O)[C@H]2C[C@@H](C(=O)NCCCC[N+](C)(C)C)[C@@H](c3cccc(OCCO)c3)N2C1=O` was 1.41. As for `O=C1C2C=CC(C(O)c3ccccc3)N(Nc3ccccc3F)C2C(=O)N1c1ccccc1` (stereo not given), the figure is 0.101; as for `CCOC(=O)C[C@H]1[C@H](OC(=O)c2ccccc2-c2ccccc2)[C@@H](NC(=O)c2ccc(-c3ccccc3)cc2)c2cc(OCCCO)ccc2N1C(=O)c1ccc2ccccc2n1`, 1.02. The value for `CO[C@]12C=C(Br)[C@@H](C[C@@H]1c1cccc(C)c1)[C@@]1(CO1)C2=O` was 0.435; that for `[N-]=[N+]=Nc1ccccc1[C@@H]1OC(c2ccc(OCCCO)cc2)=N[C@]1(Cc1ccccc1)C(=O)NCC(O)CO` (stereo not given in full) was 1.55; that for `COc1ccc([Si](C)(C)[C@@H]2[C@@H](CCn3cc([C@H](O)c4ccccc4)nn3)O[C@]3(C(=O)N(Cc4ccc(N5CCC5=O)cc4)c4ccccc43)[C@H]2C)cc1` was 0.0655. Take `C=CCC(OC(C)=O)[C@@H]1[C@@H](N(Cc2ccc(-c3cccc(C(F)(F)F)c3)o2)C(=O)c2ccc(C)cc2)c2cc(OCCCO)ccc2N1C(=O)c1ccc2ccccc2c1` (stereo not given in full): the composite z-score came to 0.128. As to `C=CCC(OC(C)=O)[C@@H]1[C@@H](N(Cc2cccc3ccccc23)C(=O)Cc2ccc(F)cc2)c2cc(OCCCO)ccc2N1C(=O)c1ccc2ccccc2n1` (stereo not given in full), the composite z-score is -0.293. The value for `C[C@H]1NC(=O)[C@@]23C(=O)N[C@@H](Cc4ccccc4)C2[C@H](C)[C@@]2(C)O[C@H]2C3/C=C/C/C=C\CNC(=O)[C@H](Cc2ccccc2)NC1=O` (stereo not given in full) was 0.44; that for `CCCCCCCCCCC(O)C1C=CC2C(=O)N(C)C(=O)C2N1Nc1ccc([N+](=O)[O-])cc1[N+](=O)[O-]` (stereo not given) was 0.195. Take `NCCCCCCNC(=O)[C@@H]1C[C@@H]2C(=O)N[C@@H](CCCCN)C(=O)N2[C@@H]1c1cccc(OCCO)c1`: the composite z-score is 1.28. As for `N#Cc1ccc(C(O)C2C=CC3C(=O)N(c4ccccc4)C(=O)C3N2Nc2ccccc2)cc1` (stereo not given), the figure is 0.0016; as for `CC1=C([C@H](O)CCc2ccccc2)[C@H](CO)[C@@H]2C(=O)N(C)C(=O)[C@@H]2C1`, 0.958; as for `CCOC(=O)C1=CC[C@@H](c2cccc(Cl)c2)N(S(=O)(=O)c2ccc(C)cc2)C1`, 0.335. As for `COCCOC(=O)N1C(=O)[C@@]2(c3cc(C#Cc4ccc(OC)cc4)ccc31)[C@H](C(=O)Nc1nc3ccccc3s1)[C@H]1C(=O)O[C@H](c3ccccc3)[C@H](c3ccccc3)N1[C@@H]2c1ccc(O)cc1`, the figure is 1.55; as for `COc1ccc(C#Cc2ccc3c(c2)[C@]2(C(=O)N3)[C@H](c3ccc(O)cc3)N3[C@H](c4ccccc4)[C@H](c4ccccc4)OC(=O)[C@H]3[C@@H]2C(=O)O)cc1`, 0.525. In turn, `CC(C)C[C@@H]1NC(=O)[C@@H]2C[C@H](C(=O)NCCCCCN)[C@H](c3ccc(O)cc3)N2C1=O` showed a composite z-score of 1.57.

Turning to `CN1C(=O)C2C=CC(C(O)c3ccc(F)cc3)N(Nc3ccccc3)C2C1=O` (stereo not given), the composite z-score was determined as 0.225. In turn, `CCC[C@@H]1C[C@@]1(CCC)[C@@H](NC(=O)OCc1ccccc1)c1ccc(-c2ccccc2)cc1` registered a composite z-score of -0.936. As for `COc1ccc(NC(=O)O[C@H]2[C@H](OC(=O)Nc3ccccc3)[C@H](OC(=O)Nc3ccccc3)[C@@H](OC)O[C@@H]2CO)cc1`, the figure is 1.55; as for `CC(C)[Si](C#C[Si](C(C)C)(C(C)C)C(C)C)(O[C@H](C)c1cn([C@H](CO)Cc2ccccc2)nn1)C(C)C`, 0.857. In turn, `[N-]=[N+]=NCc1ccccc1[C@@H]1OC(c2ccc(OCCCO)cc2)=N[C@]1(CCS(=O)(=O)c1ccccc1)C(=O)NCC(O)CO` (stereo not given in full) returned a composite z-score of 1.54. For the compound `CCC(CC)C(O)C1C=CC2C(=O)N(c3ccccc3)C(=O)C2N1Nc1ccc(C(C)C)cc1` (stereo not given), the composite z-score stood at 1.43.

As to `C=C(C)C1CCC(C(O)C2C=CC3C(=O)N(C)C(=O)C3N2N2CCCCC2)CC1` (stereo not given), the composite z-score was 1.53. As for `O=C1NC(=O)C2C1C=CC(C(O)c1cccc3ccccc13)N2Nc1ccc(Cl)cc1Cl` (stereo not given), the figure is 0.811; as for `C=CCOC(=O)[C@H]1[C@@H]2C(=O)O[C@@H](c3ccccc3)[C@@H](c3ccccc3)N2[C@@H](c2ccc(OCCOC(=O)[C@@H]3C[C@@H]4C(=O)N[C@@H](CCCCN(C)C)C(=O)N4[C@@H]3c3ccc(O)cc3)cc2)[C@]12C(=O)Nc1ccccc12`, 1.55. The value for `CCOC(=O)C1=CC[C@@H](c2ccccc2C(F)(F)F)N(S(=O)(=O)c2ccc(C)cc2)[C@H]1c1ccc(C#N)cc1` was 0.884; that for `CCCNC(=O)[C@@H]1c2ccccc2C(=O)N(C(C)C)[C@H]1c1ccc(CO)cc1` was 0.541.
